According to PubChem BioAssay AID624330 (Southern Research Specialized Biocontainment Screening …, 2012):
Among all 340,000 compounds or so, about 2,100 (0.62%) were called active. Only a sample is shown. Measured potencies and affinities stand elsewhere. Unmarked numbers belong to inactive results.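 The calls were made as follows: active = first-screen hits whose inhibition reached a set limit at any dose in the follow-up dose series; inconclusive = inhibition above the set first-screen limit but never retested; inactive = the rest.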

molecular target: Rac GTPase-activating protein 1 (Homo sapiens) (UniProt Q9H0H5); assay: MgcRacGAP GTPase-activating activity inhibitors, confirmation, biochemical, ADP Hunter fluorescence, primary and confirmatory (AID 624330); details: MgcRacGAP-stimulated Rac1 GTP hydrolysis, at 30 µM, stronger effect = higher value, GST-tagged Rac1 F28L mutant substrate;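 also: fluorescence reports GDP produced by GAP-driven GTP hydrolysis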
Sequence (Q9H0H5 whole entry, looked up): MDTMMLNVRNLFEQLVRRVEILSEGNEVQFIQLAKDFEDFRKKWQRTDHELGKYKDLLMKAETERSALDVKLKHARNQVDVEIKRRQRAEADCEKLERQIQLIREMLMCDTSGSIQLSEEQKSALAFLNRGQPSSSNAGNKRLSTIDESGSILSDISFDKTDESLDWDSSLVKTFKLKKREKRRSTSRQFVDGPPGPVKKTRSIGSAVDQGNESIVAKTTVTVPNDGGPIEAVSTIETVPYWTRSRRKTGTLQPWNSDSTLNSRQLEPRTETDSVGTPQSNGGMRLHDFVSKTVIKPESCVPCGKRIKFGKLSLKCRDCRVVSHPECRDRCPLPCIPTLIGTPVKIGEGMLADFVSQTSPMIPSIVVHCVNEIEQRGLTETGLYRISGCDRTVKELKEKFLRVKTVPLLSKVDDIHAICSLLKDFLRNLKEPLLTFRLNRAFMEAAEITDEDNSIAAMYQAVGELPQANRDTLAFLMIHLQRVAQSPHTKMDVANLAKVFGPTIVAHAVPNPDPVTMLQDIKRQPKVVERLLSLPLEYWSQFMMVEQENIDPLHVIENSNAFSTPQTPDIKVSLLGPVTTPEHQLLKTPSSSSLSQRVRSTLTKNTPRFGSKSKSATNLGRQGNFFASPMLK

Row | SMILES | inhibition
1 | O=c1[nH]c(SCc2ccccc2)nc2ccsc12 | 6.38%
2 | O=C(NCc1ccccc1)/C(=C/c1ccccc1)NC(=O)c1ccco1 | 2.6%
3 | O=C(NCc1ccccc1)/C(=C\c1ccccc1)NC(=O)c1ccco1 | 6.99%
4 | COc1ccc(NC(=S)N2CCNC(=O)C2CC(=O)Nc2ccc(C)cc2)cc1 (stereo not given) | 15.2%
5 | COc1ccc(/C=N/NC(=O)CN2CCCC2)cc1 | -0.98%
6 | O=C(CCN1CCN(C(c2ccccc2)c2ccccc2)CC1)N/N=C/c1ccc(O)cc1O | 30.9%
7 | COc1cc(/C=N/NC(=O)CCN2CCN(c3ccccc3)CC2)cc(OC)c1OC | 4.52%
8 | NNC(=O)CCN1CCN(C(c2ccccc2)c2ccccc2)CC1 | -8.98%
9 | COc1ccc(/C=N\NC(=O)CCN2CCN(c3ccccc3)CC2)cc1OC | 7.5%
10 | COc1ccc(OC)c(/C=N/NC(=O)CCN2CCN(C(c3ccccc3)c3ccccc3)CC2)c1 | -2.42%
11 | O=C(CCN1CCCCC1)N/N=C/c1ccc(Br)cc1 | 7.98%
12 | COc1ccc(Br)cc1/C=N/NC(=O)CN1CCCCC1 | 14.3%
13 | CN(C)CCN(Cc1ccco1)S(=O)(=O)c1csc(C(N)=O)c1 | 4.25%
14 | O=C(c1ccccn1)N1CCN(C(=O)c2ccccn2)CC1 | 3.69%
15 | O=C(c1ccc(OC2CCN(CCCc3ccccc3)CC2)cc1)N1CCCC1 | 3.48%
16 | NC(=O)NCC1CC1 | 4.2%
17 | O=C(OCC(=O)N1N=C(c2ccc(Cl)cc2)CC1c1ccco1)c1ccccc1O (stereo not given) | 3.05%
18 | CC[C@]12c3[nH]c4cc(-c5ccco5)ccc4c3CCN1C(=O)[C@@H](CC(=O)NC/C=C(\C)CCC=C(C)C)C[C@@H]2C(=O)N1CCN(C(=O)C2CC2)CC1 | -1.48%
19 | O=C1CSC(c2ccco2)N1 (stereo not given) | 0.85%
20 | O=C(O)C1CSC(c2ccncc2)N1 (stereo not given) | 8.95%

Row | SMILES | inhibition
21 | CC1=NN(c2ccccc2)C(=O)/C1=C/C=C/c1ccccc1 | 6.5%
22 | CC1=NN(c2ccccc2)C(=O)/C1=C/N(C)C | 8.12%
23 | COc1ccccc1/C=C1/C(=O)N(c2ccc([N+](=O)[O-])cc2)N=C1C | 4.92%
24 | COc1ccc(/C=C2/C(=O)N(c3ccccc3)N=C2C)cc1OC | 17.9%
25 | COc1cc(C=C2C(=O)OC(C)(C)OC2=O)ccc1OCC(=O)Nc1ccccc1 | 4.19%
26 | COc1ccc(/C=C2/C(=O)N(c3ccccc3)N=C2C)cc1Br | 1.8%
27 | C#CCOc1ccc(/C=C2/C(=O)N(c3cccc(C(=O)O)c3)N=C2C)cc1OC | 31.7%
28 | CCOc1cc(/C=C2\C(=O)N(CCC#N)N=C2C)ccc1OCC(N)=O | 21.4%
29 | O=C(C1CCN(c2nnc(N3CCCC3=O)s2)CC1)N1CCN(c2cccc(C(F)(F)F)c2)CC1 | 7.18%
30 | COC(=O)c1cccc2c(C(=O)O)cc(-c3ccccc3)nc12 | 3.38%
31 | c1ccc2c(c1)ccc1nnc(SCc3ccc4c(c3)OCCO4)n12 | 3.92%
32 | CC(=O)OC1CC2(C)C(CCC2(O)C(C)=O)C2CCC3C(Cl)C(=O)CCC3(C)C12 (stereo not given) | 2.5%
33 | COCC(=O)N1C[C@H]2CON(C)[C@H]2C[C@H]1c1cccc(-c2ccccc2OC)c1 | 15.1%
34 | CCOP(=O)(OCC)c1ccc2c(c1)C(=O)c1ccccc1CC2 | 9.38%
35 | CCOc1ncccc1C(=O)OCc1c(F)cccc1Cl | -3.89%
36 | CC(C)(C)C(=O)Nc1c2c(nn1-c1ccc(F)cc1)CSC2 | 11%
37 | CCCc1ccc2oc(C(=O)NCCN3CCCC(C(N)=O)C3)c(C)c2c1 (stereo not given) | -11.6%
38 | COc1ccc2ccccc2c1CNCCCN1CCOCC1 | 5.19%
39 | O=C(O)/C=C/c1nc(-c2ccccc2)n2ccccc12 | 16.7%
40 | CN1CCN(/N=C/c2ccc(-c3ccccc3)cc2)CC1 | 13.1%

Row | SMILES | inhibition
41 | O=Cc1nc(-c2ccc(Cl)cc2)n2ccccc12 | -3.25%
42 | O=Cc1nc(-c2ccccc2Cl)n2ccccc12 | 3.46%
43 | CC(C)(C)c1ccc(-c2nc(C=O)c3ccccn23)cc1 | -4.54%
44 | CN1CCN(/N=C/c2nc(-c3cccc([N+](=O)[O-])c3)n3ccccc23)CC1 | 12.2%
45 | CN1CCN(/N=C/c2nc(-c3ccccc3Cl)n3ccccc23)CC1 | 21.2%
46 | CSc1ccc(/C=N/N2CCN(C)CC2)cc1 | 11.3%
47 | CSCC[C@H](NC(=O)C1CCC(CNC(=O)[C@@H]2CCCN2C(=O)OC(C)(C)C)CC1)C(=O)O (stereo not given in full) | 0.46%
48 | Cc1ccccc1COCCN1CCN(S(=O)(=O)c2ccccc2)CCC1=O | 12.5%
49 | CC(C)Oc1ccc(C(=O)Nc2ccc([N+](=O)[O-])cc2)cc1 | 11.4%
50 | Cc1cc(=O)oc2cc(NC(=O)c3ccccc3Cl)ccc12 | 9.35%
51 | CCCc1c(C(=O)N/N=C/C=C/c2ccccc2)nnn1-c1nonc1N | 15.9%
52 | O=C(Oc1cccnc1)c1cc(S(=O)(=O)N2CCCCC2)ccc1Cl | 2.68%
53 | COc1ccc(OC(=O)c2cccc(S(=O)(=O)N3CCCC3)c2)cc1 | 15.8%
54 | O=[N+]([O-])c1ccc(C2=Nn3c(Cn4nnc5ccccc54)nnc3SC2)cc1 | 10.3%
55 | COc1cccc(Oc2cnc(N)nc2-c2ccc(OC)cc2O)c1 | 6.49%
56 | C=C(C)COc1ccc(-c2nc(N)ncc2Oc2ccccc2OCC)c(O)c1 | 10.4%
57 | CCOc1ccc(-c2[nH]ncc2Oc2ccccc2OCC)c(O)c1 | 6.69%
58 | C=C(C)COc1ccc(-c2nc(N)ncc2Oc2ccc(OC)cc2)c(O)c1 | -7.13%
59 | COc1cccc(Oc2cncnc2-c2ccc(OC)cc2O)c1 | 8.42%
60 | CCOc1ccc(-c2nc(N)ncc2Oc2ccc(OC)cc2)c(O)c1 | 1.9%
